A selection: hits, their analogues and other compounds. The true share with any hit is near 19%.
MARV entry inh: Marburg virus entry inhibition. Marburg virus pseudotyped entry inhibition, cell reporter. Potency, µM (top dose mostly 37.8 µM), for inactives: at the top dose activity change, negative = inhibition, actives largely listed as inhibitors. 300,000 compounds, 1.8% hits. AID 540276; calls by dose curve; tested in HEK293 cells; note: potency is the fitted concentration of half-maximal effect; % is set by controls: 0 for no effect and ±100 for the full control effect
Shiga inhibitor: inhibitors of Shiga toxin in Vero cells | Vero cells, Shiga toxin protein synthesis inhibition reporter | inhibition, % at 38.7 µM | 290,000 compounds, 9.2% hits | AID 2315; in the data active = inhibition mostly above about 28%, no sharp cut-off; inactive = mostly below about 43%; note: 0% is about no effect
Pf growth 48h: P. falciparum growth inhibition at 48 hours (one generation). P. falciparum luciferase growth in erythrocytes, 48 h. Potency, µM (doses to about 28.7 µM), for the others: top-dose activity change, negative = inhibition, usual class: inhibitors. 310,000 compounds, 5.9% hits; note: potency is the fitted concentration of half-maximal effect; % is set by controls: 0 for no effect and ±100 for the full control effect
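Parasite viability was followed by luminescence of a genomically integrated firefly luciferase. Cultures held 0.1% parasitemia at 2% hematocrit (final), incubated under 5% CO2 at 37 C.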
CHX counter: affects cycloheximide protein synthesis inhibition readout, counter-screen | cell reporter, cycloheximide protein synthesis inhibition counterscreen | max response, % | 300,000 compounds, 12% hits | AID 2314; in the data active = max response mostly above about 13%, no sharp cut-off; inactive = mostly below about 14%; note: read at 38.3 µM for the half of the compounds with a filed dose; 0% is about no effect
Pf growth 96h: P. falciparum growth inhibition at 96 hour, primary screen for plastid delayed-death inhibitors. 320,000 compounds, 6.9% hits. Potency, µM (series often up to 28.7 µM), for the others: at the highest dose activity change, negative = inhibition, hits mostly inhibitors. AID 504834. P. falciparum luciferase reporter growth, 96 h; note: potency is the fitted concentration of half-maximal effect; % is set by controls: 0 for no effect and ±100 for the full control effect
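Cell-based qHTS: luciferase-tagged P. falciparum in erythrocytes (2% hematocrit, 0.05% parasitemia final) incubated with compounds for 96 hours, 37 C, 5% CO2; luciferase detection reagent then added and luminescence measured.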
LASV entry inh: blocks Lassa virus binding to or entry into cells; Potency, µM (highest dose often 37.9 µM), for the others: top-dose activity change, negative = inhibition, actives largely listed as inhibitors; AID 540256; Lassa virus pseudotype entry inhibition, cell reporter; 300,000 compounds, 1.2% hits; calls by dose curve; tested in HEK293 cells; note: potency is the fitted concentration of half-maximal effect; % is set by controls: 0 for no effect and ±100 for the full control effect; nearly all actives have a fitted effect of over 50% in size
Starred values were filed as active, the others as inactive; i = inactive; u = inconclusive; x = no result shown; ! = not active in a repeat; [ ] = another dose, or the depositor's remark. Unless noted, calls come from the whole dose curve; as a rule, active = well fitted inhibition curve with a large enough effect; inconclusive = small, poorly fitted or top-dose-only effect, or another doubt; inactive = no such curve, though single readings can be large or run the other way.

SMILES | MARV entry inh | Shiga inhibitor | Pf growth 48h | CHX counter | Pf growth 96h | LASV entry inh
CCNC(=O)NC(=O)C(C)OC(=O)c1oc2ccc(OCC)cc2c1C (centres undefined) | -2% | -17 | 0% | -1 | 27% | 8%
CCOc1ccc(C2=Nn3c(nnc3-c3ccc(OC)cc3)SC2)cc1 | 5.2µM* | 1 | 15µM* | -4 | u | u
CCOC(=O)c1sc(NC(=O)Cc2ccc(C)cc2)nc1C | x | 21 | -2% | 14 | 15% | x
CC1CCN(CCCNC(=O)c2ccc(CS(=O)(=O)Cc3ccc(Cl)cc3)o2)CC1 | x | -1 | 4% | -2 | -21% | x
COc1ccc(F)c(-c2nc(CN3CCN(C(=O)c4ccco4)CC3)c(C)o2)c1 | -8% | -32 | -15% | -2 | -9% | -5%
O=C(NNC(=O)c1ccccc1OCc1ccccc1)c1ccccc1O | -23%[46.1 µM] | 6 | u | 12 | u | -2%[46.1 µM]
O=C(CSc1nnc(Cc2cccs2)n1-c1ccc(Cl)cc1)NCc1ccc2c(c1)OCO2 | -3%[46.1 µM] | 23 | 0.93µM* | 8 | 7.4µM* | -1%
CC(C)Cc1cc(C(=O)N2N=C(C(F)F)CC2(O)C(F)F)c2ccccc2n1 (centres undefined) | -30% | -5 | 13µM* | -2 | 6.6µM* | -9%
CCOc1ccc2nc(NC(=O)CN3CCN(C)CC3)sc2c1 | u | 50 | 58% | 27* | u | 7%
CS(=O)(=O)c1cccc(-c2nnc(NC(=O)c3ccc4ncsc4c3)o2)c1 | 17% | x | -3% | x | -6% | 2%
C/C(CC(=O)NC1CCCC1)=N\NC(=O)Cc1cccs1 | 11% | 20 | 1% | 15* | 39% | 16%
C=CCSc1nncn1/N=C/c1ccc(OC)cc1 | 22% | 76* | 148% | 37* | 171% | 2%
CC(C)c1ccc2nc3sc(C(=O)N4CCc5ccccc5C4)c(N)c3cc2c1 | 18% | 118 | 6% | 24* | 68% | 8%
COc1cc(CN2CCc3ccc(NC(=O)CCc4ccccc4OC)cc3C2)ccc1O | x | 6 | 5.2µM* | 11 | -14% | x
Cc1ccc(N2C(=O)C(CN3CCCCC3)C2c2ccccc2)cc1 (centres undefined) | u | -2 | u | 7 | u | -26%
CSc1nnc(-c2ccccc2)c(=O)[nH]1 | -31% | -4 | 7% | -8 | x | 21%
Cc1cc[n+](C(C)C(=O)c2ccc(-c3ccccc3)cc2)cc1 (centres undefined) | u | 42 | 1.2µM* | -5 | 26% | 10µM*
CCOc1ccc(CNS(=O)(=O)c2c(C(=O)N3CCCC3)c(C)n(C)c2C)cc1OC | 14%[46.1 µM] | -4 | 0% | 2 | -20% | -1%[46.1 µM]
COC(=O)C1=C(Nc2ccc(C)cc2)C=C(C)C(C(=O)OC)C1c1ccc(OC)cc1 (centres undefined) | u | -11 | 4.1µM* | 5 | u | u
CCCCn1c(=N)n(CC(=O)c2ccc(OC)cc2)c2ccccc21 | x | -9 | u | -2 | u | x
COC(=O)c1cncc(C)c1 | x | -4 | -3% | -3 | 21% | x
CN(c1ccc(C(=O)Nc2ccc(F)cc2F)cc1)S(=O)(=O)c1ccccc1 | -27% | -17 | -4% | 2 | u | 11µM*
COc1ccc(CNC(=O)CN=C2NC(=O)C(c3ccccc3)(c3ccccc3)N2)cc1 | 37% | 31* | 10% | 11 | 22% | 6%
COc1ccc(C(=O)COc2ccc(F)cc2)c(O)c1 | -13%[46.1 µM] | 69* | 33% | 29* | 118% | -7%
O=C(NC1CC1)c1cc2c(s1)-c1ccccc1OC2 | x | 104* | x | 77* | 13µM* | x
SMILES | MARV entry inh | Shiga inhibitor | Pf growth 48h | CHX counter | Pf growth 96h | LASV entry inh
O=C(C1=C[C@@H](c2ccc3c(c2)OCO3)C[C@@H](OCCCCO)O1)N1CCOCC1 | x | 3 | u | 1 | u | x
CC(C)=C[C@@H]1C[C@H](C)[C@H]2CC[C@H](C)c3c(O)c(O)c(C)c1c32 | x | x | 3.7µM* | x | 10µM* | x
COc1ccc(C(c2sc3nc(C)nn3c2O)N2CCCCC2)cc1 (centres undefined) | x | -11 | 2% | -1 | 2% | x
O=C(Nc1ccc(F)cc1)c1nn(-c2ccccc2)c(=O)cc1Cl | 7.1µM* | -10 | -15% | -2 | 5% | u
NNC(=O)C1CC1c1ccc(Cl)cc1 (centres undefined) | 0% | 11 | 7% | -4 | -22% | 2.6µM*
Cc1ccc(N(CC(=O)NCc2ccc(F)cc2)C(=O)CCC(=O)Nc2ccccn2)cc1C | u | 2 | -6% | -4 | -29% | 1.4µM*
COCC(=O)n1nc(NCc2ccc(OC)cc2)nc1NCc1ccc(OC)cc1 | u | -5 | 10% | -1 | -14% | 6%
CCS(=O)(=O)Nc1ccc(-c2nc3cccnc3s2)cc1 | x | 73* | -7% | 41* | 282% | x
COc1cccc2c1OCC(C(=O)OCc1cccnc1)=C2 | 0%[46.1 µM] | 15 | 1% | 15* | 5% | 3%
COc1ccccc1Cn1c(=S)[nH]c2cc(C(=O)NCCCN3CCOCC3)ccc2c1=O | x | -4 | u | -2 | 16% | x
COc1ccc(NC(=S)Nc2cccc(C)n2)cc1 | u | 62 | 4.7µM* | 19* | u | u

Bioassay records (PubChem BioAssay)
